An excerpt weighted towards active compounds, which were near 2.2% of everything screened.
PLCb3 inh – human PLC-beta3 inhibitors, primary screen, biochemical, fluorescence; 1-phosphatidylinositol 4,5-bisphosphate phosphodiesterase beta-3 (Homo sapiens), Q01970; Purified PLC-beta3, fluorogenic substrate; inhibition, % at 12.2 µM; hit rate 0.18% among 370,000; in the data active = inhibition above about 11%;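 note: 0% = median of compound wells on plate and 100% = full blocker control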
NPR1 activator – GC-A stimulated cGMP production enhancers – HEK293 GC-A cells, cGMP TR-FRET, EC30 ANP, primary screen. hit rate 0.14% among 370,000. AID 1671463, 2021. activation, % at 10 µM. 0% at EC30 ANP, 100% saturating ANP; in the data active = activation above about 40%
PfM18AAP inh – PfM18AAP inhibitors, malaria aminopeptidase, primary screen, biochemical, QFRET, recombinant enzyme. AID 1822, 2009. inhibition, % at 7.35 µM. H-Glu-NHMec fluorogenic cleavage. hit rate 1.2% among 290,000;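 active = inhibition above the campaign mean inhibition over all tested compounds plus 3 SD, cut at about 28% in these data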;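 note: 0% = plate median of test compound wells and 100% = 2 mM ZnCl2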
Rce1 inhib – yeast Rce1p protease inhibitors, primary screen, biochemical, fluorescence, cell-free homogeneous | CAAX prenyl protease 2 (Saccharomyces cerevisiae (strain ATCC 204508 / S288c)), Q03530 | yeast membranes, quenched prenylated peptide cleavage fluorescence | calls only | hit rate 0.27% among 290,000;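 active = fall in fluorescence gain of 50% or more versus controls, with final raw signal at or below 3038400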;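 note: plate controls were neutral control wells for no effect and wells lacking membranes for full effect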
PLC-gamma1 inh – PLC-gamma1 enzyme inhibitors, primary screen, biochemical, fluorescence, purified enzyme | 1-phosphatidylinositol 4,5-bisphosphate phosphodiesterase gamma-1 (Homo sapiens), P19174 | fluorogenic substrate | inhibition, % at 12.2 µM | hit rate 0.84% among 370,000 | AID 720700, 2013
GC-B act – human GC-B receptor activators, primary screen, HEK293 GC-B cells, cGMP TR-FRET, EC30 CNP; Atrial natriuretic peptide receptor 2 (Homo sapiens), P20594; 0% at EC30 CNP, 100% saturating CNP; activation, % at 10 µM; hit rate 0.11% among 370,000;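 active = activation at 10 µM reaching about 35% in either raw or pattern-adjusted values, limit read from the data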
PLCg1 ctr – PLC-gamma1 enzyme inhibitors, counter-screen for PLC-beta3 inhibitor project, biochemical, fluorescence. shares compounds with PLC-gamma1 inh. purified PLC-gamma1, fluorogenic substrate. inhibition, % at 12.3 µM. hit rate 3.1% among 3,300
PLCb3 confirm – PLC-beta3 inhibitor confirmation, biochemical, fluorescence, purified enzyme | shares compounds with PLC-gamma1 inh | fluorogenic substrate fluorescence | inhibition, % at 12.3 µM | hit rate 1% among 3,300 | AID 743261, 2014; in the data active = inhibition above about 11%
Active calls of the source: *; i = inactive; · = no result shown. Cut-off read from the data, not from the text of the source, unless noted: active = inhibition above about 9.5%; inactive = the rest.

SMILES	PLCb3 inh	NPR1 activator	PfM18AAP inh	Rce1 inhib	PLC-gamma1 inh	GC-B act	PLCg1 ctr	PLCb3 confirm
COCCNC[C@@]12CO[C@H](c3ccc(Cl)cc3)N1[C@@H](c1ccc(Cl)cc1)SC2	-1	-28	·	·	1	-17	·	·
CCNC(=O)C[C@H]1CC[C@H]2[C@@H](COc3ccc(NC(=O)c4ccc5c(c4)OCO5)cc3C(=O)N2C)O1	4	1	·	·	9.6*	-2	15*	14*
Cc1ccc(OCCn2c(CCNC(=O)C3CCCCCC3)nc3ccccc32)cc1	12*	-24	·	·	17*	-23	9.6*	6
CN1C(=O)C(O)(CC(=O)/C=C/c2ccco2)c2ccccc21 (stereo not drawn)	14*	2	4	i	2	-7	-4	-2
COc1ccc(Cn2nnnc2C(C(C)C)N2CCN(c3ccccc3OC)CC2)cc1 (stereo not drawn)	6	-7	-14	·	11*	0	1	3
COC(=O)[C@H](C(C)C)N1CCc2nnn(CC3CCCCC3)c2-c2cc(F)ccc2S1(=O)=O	0	-1	·	·	3	0	·	·
Nc1nn(-c2ccccc2)c(N)c1N=Nc1ccccc1F	5	7	5	i	6	-2	·	·
CCCCn1c(=O)n(CC(=O)Nc2ccc(OC)c(Cl)c2)c(=O)c2c1nc(CO)n2CCC	6	10	3	i	9.7*	2	13*	7
COc1cc(/C=C(\C#N)C(=O)NCCc2ccccc2)cc(OC)c1O	-36	3	7	i	-25	-1	·	·
Cc1ccc(-c2nnc(SCC(=O)Nc3ccc(F)cc3F)n2Cc2ccco2)cc1	-5	-1	·	·	-1	4	·	·
COc1ccc(CCNC(=O)CSc2ncn[nH]2)cc1	0	-2	-4	i	10*	3	-6	-12
O=C(COc1ncnc2cc([N+](=O)[O-])ccc12)NCCc1ccc(Cl)cc1	-23	2	5	i	-3	4	·	·
CC(C)C[C@H]1COc2cc(N3CCN(Cc4ccccc4F)CC3)ccc2S(=O)(=O)N1	-4	0	·	·	-1	3	·	·
COc1ccc(S(=O)(=O)N(C)C)cc1NC(=O)[C@H](Cc1ccccc1)N1C(=O)c2ccccc2C1=O	5	-3	-1	i	9.8*	7	1	4
CCOC(=O)COc1nc2ccc(Br)cc2c(-c2ccccc2)c1C(C)=O	-3	-13	5	i	9.8*	2	-5	-4
CC(=O)c1ccc(NC(=O)c2ccc3c(=O)n4c(nc3c2)CCCCC4)cc1	-4	4	0	i	-2	4	·	·
Nc1nc(=S)c2ncn(C3CCCCC3)c2[nH]1	3	27	·	·	2	28	·	·
CCOC(=O)C(NC(=O)c1ccccc1F)(Nc1cc(C)on1)C(F)(F)F (stereo not drawn)	12*	2	-7	i	5	5	-2	-2
O=C(NCc1cccnc1)Nc1ccc(Cl)c(Cl)c1	-2	-5	-1	i	9.6*	3	-5	-1
COC(=O)[C@]12C[C@H](CC(=O)N3CCSCC3)C(=O)N(Cc3ccc(Cl)cc3Cl)C1=C[C@H](C1CCCC1)O[C@@H]2C	6	-25	·	·	2	-16	·	·
CCCN(CC1CC1)C(=O)c1ccc(CNC(=O)c2cccc(Br)c2)cc1	-5	1	·	·	2	4	·	·
COc1ccccc1NC(=O)c1cc2c(cc1Cl)N1CCCCCC1=NS2(=O)=O	10	-5	·	·	12*	-1	-4	-1
Cc1ccccc1NC(=S)c1nc2ccccc2[nH]1	3	1	16	i	10*	5	0	1
Fc1ccc(C2=NOC(c3nnc(-c4ccccc4)o3)C2)cc1 (stereo not drawn)	12*	3	·	i	6	1	-7	-2
C[N+](C)(C)CC/C=C1/c2ccccc2CSc2ccccc21	-1	0	0	i	6	-1	·	·
SMILES	PLCb3 inh	NPR1 activator	PfM18AAP inh	Rce1 inhib	PLC-gamma1 inh	GC-B act	PLCg1 ctr	PLCb3 confirm
C/C(=N/NC(=O)c1cccs1)c1cccc(N)c1	-12	-1	-14	i	11*	3	-12	-9
CC(C)C[C@@H]1NC(=O)[C@@H]2CSCCS(=O)(=O)N2C1=O	6	1	·	·	2	0	·	·
CCc1nc2c(OCc3ccc(Cl)cc3Cl)cccn2c1N(C)C(=O)c1ccccc1F	11*	-3	·	·	4	-6	-4	-4
O=C(NCCN1CCC(Cc2ccccc2)CC1)C1CCCN(S(=O)(=O)c2cccs2)C1 (stereo not drawn)	0	-4	·	·	-1	-1	·	·
CSc1ccc(-c2cnc(N3CCC(C(N)=O)CC3)s2)cc1	-4	5	·	·	-1	-6	·	·
CCC(=O)Nc1cc(C(=O)OCC(=O)c2ccccc2Cl)ccc1C	-1	35	-5	i	13*	5	2	2
O=C(Oc1ccc([N+](=O)[O-])cc1)C1CC(=O)N(c2ccc3c(c2)OCCO3)C1 (stereo not drawn)	1	1	·	·	13*	-1	-3	-1
CN(Cc1ccccc1)C(=O)CN1C(=O)NC2(CCCCCCC2)C1=O	0	3	·	·	13*	10	1	5
O=C(CCN1C(=O)C2C3C=CC(C3)C2C1=O)NC1CCCCC1 (stereo not drawn)	-4	3	-11	i	1	3	·	·
Cc1ccc(NC(=O)c2cccc(NC3=NC4CS(=O)(=O)CC4S3)c2)cc1C (stereo not drawn)	0	5	2	i	2	0	·	·
C[C@H]1CN([C@@H](C)CO)C(=O)c2cccc(NC(=O)Nc3ccc(C(F)(F)F)cc3)c2O[C@H]1CN(C)C	4	2	·	·	1	-3	·	·
Cc1ccc(Oc2ccc(/C=N/O)cn2)cc1	1	-3	-14	i	14*	-6	-2	2

Compound activity as filed in PubChem BioAssay.
